Compounds with a hit are over-represented: about 10% of the library has one in this group of screens.
RORgamma inh: ROR gamma (mouse) transcription inhibition | AID 2551 | Drosophila S2 Gal4-RORgamma UAS-luciferase reporter, 20 h | P51450 | 5.4% of 310,000 active | Potency, µM (doses to about 53.6 µM), without a hit: at the top dose activity change, negative = inhibition, usual class: inhibitors; also: % is scaled to controls: 0 for no effect and ±100 for the full control effect; nearly all actives have a fitted effect of over 60% in size
Target sequence (P51450 whole entry, looked up, the tested form may be a part): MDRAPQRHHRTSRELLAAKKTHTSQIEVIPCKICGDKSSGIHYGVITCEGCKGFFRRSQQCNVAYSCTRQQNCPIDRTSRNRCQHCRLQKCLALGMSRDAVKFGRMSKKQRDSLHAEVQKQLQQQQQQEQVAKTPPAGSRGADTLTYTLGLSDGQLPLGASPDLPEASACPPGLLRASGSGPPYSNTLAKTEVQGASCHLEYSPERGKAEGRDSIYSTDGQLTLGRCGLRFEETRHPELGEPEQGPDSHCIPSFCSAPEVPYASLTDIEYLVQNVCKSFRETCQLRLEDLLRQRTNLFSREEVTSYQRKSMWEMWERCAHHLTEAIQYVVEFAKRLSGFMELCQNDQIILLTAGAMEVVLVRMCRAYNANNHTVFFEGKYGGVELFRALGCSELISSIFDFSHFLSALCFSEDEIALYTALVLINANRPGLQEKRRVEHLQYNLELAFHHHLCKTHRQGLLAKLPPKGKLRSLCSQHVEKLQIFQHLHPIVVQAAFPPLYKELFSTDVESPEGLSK
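Drosophila Schneider cells stably carrying a metallothionein-driven Gal4 DBD–ROR gamma fusion and a UAS-Photinus luciferase reporter were exposed to compound for 1 hr, then induced with copper sulfate (700 uM final) for 20 hr at ambient temperature before luminescence reading.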
MCF10A rereplic: induces DNA re-replication in MCF 10a normal breast cells; MCF 10A DNA re-replication, Hoechst nuclear intensity, 48 h; Potency, µM (top dose mostly 46.1 µM), for inactives: at the top dose activity, positive = re-replication, most hits filed as activators; 2.9% of 350,000 active; also: % of control where 0% means no effect; nearly all actives have a fitted effect of over 50% in size
SW480 rerep: inducers of DNA re-replication in SW480 colon cancer cells | Potency, µM (top dose mostly 46.1 µM), for the others: top-dose re-replication activation, actives largely listed as activators | AID 624297 | 1.8% of 340,000 active | SW480 DNA re-replication, Hoechst DNA content imaging, 48 h; also: % of control where 0% means no effect; nearly all actives have a fitted effect of over 55% in size
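First, 250 cells per well were seeded. Next, compound or vehicle (23 nL) was pinned in, plates sat 48 hr at 37 C. Finally Hoechst was added for 40 min before fluorescence scanning.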
VP16 counter: Gal4-VP16 reporter inhibition counter-screen; Drosophila S2 Gal4-VP16 UAS-luciferase, luminescence, 20 h; Potency, µM (titrated, usually from 53.6 µM), for inactives: top-dose activity, negative = inhibition, actives largely listed as inhibitors; 3.5% of 310,000 active; AID 2546;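 also: Gal4-VP16 expression switched on by copper sulfate through the metallothionein promoter; % is scaled to controls: 0 for no effect and ±100 for the full control effect; nearly all actives have a fitted effect of over 50% in size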
ELG1 DNA repair: blocks ELG1-dependent DNA repair in HEK293T cells | HEK293T ELG1-luciferase reporter, luminescence, 16 h; DNA damage induced by 5-fluorouridine | Potency, µM (doses to about 46.1 µM), inactives show at the top dose activity change, negative = inhibition, most hits filed as inhibitors | 2.3% of 330,000 active | AID 504467; also: % is scaled to controls: 0 for no effect and ±100 for the full control effect; nearly all actives have a fitted effect of over 55% in size
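Overnight (16 hr) co-exposure of 2,000 cells/well to 5-fluorouridine and compound at 37 °C preceded detection. Luciferase was quantified via ONE-Glo luminescence; loss of signal denotes inhibition.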
* hit, by the source's call; u = inconclusive; x = not tested or not shown; [ ] = dose if it differs, or a comment. Calls follow the shape of the dose curve; as a rule, active = well fitted curve in the direction sought with a large enough effect; inconclusive = small, poorly fitted or top-dose-only effect, or another doubt; inactive = no such curve, though single readings can be large; an effect the other way counts as inactive or inconclusive. Potency is read from the fitted curve at half-maximal effect.

SMILES	RORgamma inh	MCF10A rereplic	SW480 rerep	VP16 counter	ELG1 DNA repair
Cc1ccc(C(=O)NC(=S)Nc2c(C)ccc3nsnc23)cc1	10µM*	-2.2%	-5.9%	u	-13.9%
CC1CC(C)CN(C(=O)/C=C/c2ccc([N+](=O)[O-])s2)C1 (stereo unspecified)	-9.8%	21.6%	u	7.0%	u
CCn1c(SCC(=O)N(C)CC(=O)Nc2ccc(F)c(F)c2F)nnc1-c1ccco1	-5.2%	0.9%	-27.5%	-3.8%	4.1%
CC(C)Oc1ccc(CNC(=S)Nc2ccccc2)cc1Cl	11.2µM*	-2.4%	-19.7%	11.2µM*	u
O=C1COc2ccc(C(=O)COC(=O)c3cc(S(=O)(=O)NCc4ccccc4)ccc3O)cc2N1	0.0%	u	-0.6%	u	-7.1%
COC(=O)c1ccc(C(=O)OC)c(NC(=S)N2CCC(N3CCCCC3)CC2)c1	-19.1%	-1.9%	13.9%	-0.7%	24.5%
CC1CCCCN1C(=O)/C=C/c1ccccc1[N+](=O)[O-] (stereo unspecified)	u	-9.8%	-10.6%	-10.0%	-7.9%
CC1=NN(C(=O)c2ccccc2)C(O)(c2ccc(Br)cc2)C1 (stereo unspecified)	7.94µM*	u	-3.2%	u	u
CC(C)Cc1nc(N2CCN(C(=O)c3ccccc3)CC2)c(C#N)c2c1CCC2	35.5µM*	u	15.5%	39.8µM*	u
COc1cc(-c2cc(C(=O)OCC(=O)NC3CC3)c3ccccc3n2)cc(OC)c1OC	x	-21.5%	-8.9%	x	11.6µM*
COc1ccc2[nH]c3c(c2c1)CCN1C(=O)C(CC(=O)NC/C=C(\C)CCC=C(C)C)C[C@H](C(=O)N(C(C)C)C(C)C)[C@@]31C (stereo partly specified)	x	14.6µM*	u	x	-28.8%
CNC(=S)N/N=C/c1ccc(C(C)C)cc1	x	u	-5.9%	x	x
Cn1nnc(NC(=S)NC(=O)c2ccco2)n1	u	-3.0%	-35.4%	10µM*	u
COc1ccc(C(=O)Nc2ccccc2C(=O)NCC2CCCO2)cc1 (stereo unspecified)	15.6%	2.4%	1.4%	-4.9%	-3.8%
COc1ccc(C(=O)Nc2c(N)nc(SCC(=O)N3CCC(C)CC3)[nH]c2=O)cc1	6.9%	-1.9%	-0.1%	4.7%	-3.8%
Cc1ccc(N=C2NC(=O)/C(=C/c3cccn3C)S2)cc1	-41.9%	u	10.3µM*	-9.8%	u
COCCN1C(=O)/C(=C/c2cc3c(cc2Br)OCO3)NC1=S	11.2µM*	19.0%	-3.6%	u	-7.8%
Cc1cc(=O)[nH]c(N/N=C/c2ccccc2Cl)n1	-4.6%	u	11.2%	15.8%	u
Cc1cc(C)c(C)c(OCCCn2ccnc2)c1	15.8µM*	-1.0%	-7.2%	-10.4%	-16.5%
CCOc1cc(NC(=S)NCC2CCCO2)c(OCC)cc1NC(=O)CC(C)C (stereo unspecified)	11.2µM*	3.0%	-1.2%	-13.3%	-0.2%
O=C(/C=C/c1ccco1)N(Cc1ccccc1)C1CCS(=O)(=O)C1 (stereo unspecified)	11.1%	0.2%	14.6µM*	0.3%	u
CC(CNC(=O)CN1C(=O)COc2ccc(S(=O)(=O)N3CCCCC3)cc21)c1ccccc1 (stereo unspecified)	-10.8%	12.4%	u	-9.3%	6.5%
O=c1c2ccccc2nc(-c2ccc([N+](=O)[O-])cc2)n1O	4.4%	2.9%	u	3.98µM*	u
[O-]/C(=C(\C(=S)Nc1ccccc1F)[n+]1ccccc1)c1ccc(-c2ccccc2)cc1	-25.2%	7.1%	2.7%	-10.1%	16.3%
Cn1c(Cc2ccccc2)nnc1SCC(=O)NCCc1ccccc1	3.6%	0.581µM*	-6.1%	-3.7%[10 µM]	0.3%
SMILES	RORgamma inh	MCF10A rereplic	SW480 rerep	VP16 counter	ELG1 DNA repair
Cc1ccc(CN2CC(C(=O)Nc3nnc(SCc4c(Cl)cccc4Cl)s3)CC2=O)cc1 (stereo unspecified)	u	u	-3.8%	-4.4%	-4.0%
CCc1ccc(N=C2NC(=O)/C(=C/c3cc(OC)c(O)c(OC)c3)S2)cc1	-32.7%	u	10.8%	u	u
CCCC(=O)c1ccc2c(c1)OCCO2	44.1%	-7.6%	-1.1%	u	u
CCc1nc2ccccc2n1CCC(C)C	10µM*	u	-6.9%	12.6µM*	0.0%
C[C@H](NC(=O)c1[nH]cnc1C(=O)Nc1cccc(Cl)c1)c1ccccc1	x	-5.8%	-2.9%	x	-2.6%
COc1cccc(C=C2SC(=S)NC2=O)c1	x	16.4µM*	1.2%	x	x
COC(=O)C(Cc1c[nH]c2ccccc12)NC(C)=O (stereo unspecified)	14.1µM*	-10.0%	1.1%	-2.0%	6.8%
O=C(NN=Cc1ccccc1Cl)c1ccc([N+](=O)[O-])cc1	x	-4.9%	-11.0%	x	x
COc1cccc(N2CCN(S(=O)(=O)c3ccc4c(c3)NC(=O)CS4)CC2)c1	-8.8%	-2.6%	-14.4%	-8.2%	2.2%
COc1ccc(-n2c(=O)c(-c3cccs3)nc3cnc(Oc4ccccc4)nc32)cc1	-4.4%	x	x	8.4%	x
N#Cc1cc2cc3c(cc2nc1NCCNC(=S)NCCCN1CCOCC1)OCO3	-32.9%	20.6µM*	u	-13.2%	-5.7%
COc1ccccc1C=NN=C1c2ccccc2-c2ccccc21	x	-1.9%	-3.7%	x	x
CCOc1ccc(/C=N/NC(=S)NC2CC3CC2C2C=CCC32)cc1 (stereo unspecified)	5.01µM*	6.51µM*	9.6%	4.47µM*	u
Cc1ccc(N=C2NC(=O)/C(=C\c3ccc(C)s3)S2)cc1	6.3%	3.2%	0.9%	-2.9%	-12.6%
COC(=O)c1ccc(C)c(NS(=O)(=O)c2ccc(C)c([N+](=O)[O-])c2)c1	1.1%	u	-0.4%	-14.3%	-0.2%
Cc1ccc2nc(Cl)c3nnnn3c2c1	29.2%	2.59µM*	1.84µM*	-3.8%[10 µM]	u
S=C(NCCSCc1c(Cl)cccc1Cl)Nc1ccccc1	2µM*	u	2.0%	5.01µM*	-25.4%
CC(NC(=O)c1ccccc1)C(=O)NNC(=O)c1ccccc1Cl (stereo unspecified)	x	9.5%	-1.8%	x	12.8%
CC(C)(C)c1ccc(/C=N/NC(=S)NCc2ccccc2)cc1	0.794µM*	5.3%	1.2%	1.12µM*	-32.3%
CCOC(=O)C1(CC2CCCCO2)CCN(Cc2nccn2-c2cccc(C)c2)CC1 (stereo unspecified)	4.47µM*	5.4%	8.0%	12.6µM*	-6.0%
COc1ccc(N(CC(=O)Nc2ccccc2F)S(=O)(=O)c2ccc(OC)c(OC)c2)cc1	-5.8%[1.91 µM]	-5.6%	-39.8%	18.8%	-13.3%
CC(C)Cn1c(=S)[nH]c2ccccc2c1=O	1.12µM*	-3.7%[9.22 µM]	-14.1%	4.47µM*	5.1%
